From PubChem BioAssay (NCATS)
Values joined by “and” are separate entries in the source; they are usually repeats but may differ in a detail not shown here. Equal entries are not always repeated. A number with no mark means an inactive call. Records with an inconclusive call do not appear. Entries that show only a call come without a potency. Some compounds were tested as several samples or in several runs, with calls that do not always agree. Active and inactive are the calls of the source. Unless noted, calls follow the shape of the dose curve; as a rule, active = well fitted curve in the direction sought with a large enough effect; inconclusive = small, poorly fitted or top-dose-only effect, or another doubt; inactive = no such curve, though single readings can be large; an effect the other way counts as inactive or inconclusive.

Experiments:
Hek293T = experiment: Primary qHTS to identify gynecologic anti-cancer compounds using libraries of approved drugs and bioactive compounds (AID 1345084); conditions: Gynecologic cancer cell panel viability, ATPlite luminescence, 48 h, control line for the selectivity index; series mostly up to 57.5 µM; also: nearly all actives have a fitted effect of over 55% in size
Method in brief: (§1)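 In this quantitative HTS, cell killing is estimated from loss of ATP-dependent luciferase light. Cells see five compound concentrations over a 48 h exposure.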

JEG-3 = experiment: as above; conditions: Gynecologic cancer cell panel viability, ATPlite luminescence, 48 h; series mostly up to 57.5 µM
Method in brief: as §1

OV90 = experiment: as above; conditions: Gynecologic cancer cell panel viability, ATPlite luminescence, 48 h; series mostly up to 57.5 µM
Method in brief: as §1

PA-1 = experiment: as above; conditions: Gynecologic cancer cell panel viability, ATPlite luminescence, 48 h; series mostly up to 57.5 µM
Method in brief: as §1

SKOV3 = experiment: as above; conditions: Gynecologic cancer cell panel viability, ATPlite luminescence, 48 h; series mostly up to 57.5 µM
Method in brief: as §1

Tov-21-G = experiment: as above; conditions: Gynecologic cancer cell panel viability, ATPlite luminescence, 48 h; series mostly up to 57.5 µM
Method in brief: as §1

Tov112D = experiment: as above; conditions: Gynecologic cancer cell panel viability, ATPlite luminescence, 48 h; series mostly up to 57.5 µM
Method in brief: as §1

[1] = Drug repurposing screens with cells derived from glioblastoma tumor samples (AID 1345199); conditions: GBM patient neurospheres viability, ATP luminescence, 48 h; also: nearly all actives have a fitted effect of over 40% in size; also: potency is read from the fitted curve at half-maximal effect
Method in brief: (§2)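 Four patient lines of CD133+ GBM neurospheres were screened at several concentrations; hits were retested in those lines plus three slower-growing GBM lines, using 48-hour treatment and ATP-based viability.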

astro = experiment: as above; conditions: viability, ATP luminescence, 48 h; series mostly up to 45.9 µM
Method in brief: as §2

[2] = molecular target: Nuclear receptor subfamily 1 group I member 2 (Rattus norvegicus) (UniProt Q9R1A7); experiment: qHTS assay for small molecule activators of the rat pregnane X receptor (rPXR) signaling pathway (AID 651751; call rule not given here); conditions: rPXR reporter cells, luciferase (One-Glo), 24 h
Nuclear receptor subfamily 1 group I member 2 (Rattus norvegicus), sequence (Q9R1A7 whole entry, looked up): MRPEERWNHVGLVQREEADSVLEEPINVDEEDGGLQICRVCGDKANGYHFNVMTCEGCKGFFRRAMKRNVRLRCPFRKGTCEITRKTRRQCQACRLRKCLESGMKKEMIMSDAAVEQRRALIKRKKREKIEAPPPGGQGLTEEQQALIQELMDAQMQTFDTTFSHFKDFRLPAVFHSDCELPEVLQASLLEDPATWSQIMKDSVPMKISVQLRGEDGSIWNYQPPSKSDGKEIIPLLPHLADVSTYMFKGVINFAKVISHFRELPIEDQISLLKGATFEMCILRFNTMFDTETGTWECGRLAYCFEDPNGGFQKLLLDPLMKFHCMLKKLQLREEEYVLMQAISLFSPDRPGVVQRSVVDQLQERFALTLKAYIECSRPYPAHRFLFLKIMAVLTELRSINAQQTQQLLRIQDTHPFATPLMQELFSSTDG

[3] = at 45.9 µM (top of the series), tumour line B
[4] = at 45.9 µM (top of the series), tumour line D
[5] = at 46.1 µM (top of the series), tumour line C
[6] = at 46 µM (top of the series), tumour line A

CC(C)c1nc(CN(C)C(=O)N[C@H](C(=O)N[C@@H](Cc2ccccc2)C[C@H](O)[C@H](Cc2ccccc2)NC(=O)OCc2cncs2)C(C)C)cs1
Potency (Hek293T): inactive | Potency (JEG-3): inactive | Potency (OV90): inactive | Potency (PA-1): inactive | Potency (SKOV3): inactive | Potency (Tov-21-G): inactive | Potency (Tov112D): inactive | activity, negative = cell killing [1, 3]: -7.95% and -4.95% | activity, negative = cell killing [1, 4]: -23.9% and -23.8% | activity, negative = cell killing [1, 5]: -26.2% and -16% | Potency ([1]; tumour line A): 17.8 µM (active) | Potency (astro): inactive

CN(C)c1ccc(O)c2c1C[C@H]1C[C@H]3[C@H](N(C)C)C(=O)C(C(N)=O)=C(O)[C@@]3(O)C(=O)C1=C2O
Potency (Hek293T): inactive | Potency (JEG-3): inactive | Potency (OV90): inactive | Potency (PA-1): inactive | Potency (SKOV3): inactive | Potency (Tov-21-G): inactive | Potency (Tov112D): inactive | activity, negative = cell killing [1, 3]: -8.81% and -14.2% and -8.47% | activity, negative = cell killing [1, 4]: -14.6% and -28.5% and -14.2% | activity, negative = cell killing [1, 6]: -27.3% and -18.4% | activity, negative = cell killing [1, 5]: -26.9% and -29.7% | Potency (astro): inactive

O=C(NC(Cc1cc(=O)[nH]c2ccccc12)C(=O)O)c1ccc(Cl)cc1 (configuration not stated)
Potency (Hek293T): inactive | Potency (JEG-3): inactive | Potency (OV90): inactive | Potency (PA-1): inactive | Potency (SKOV3): inactive | Potency (Tov-21-G): inactive | Potency (Tov112D): inactive | activity, negative = cell killing [1, 3]: -5.33% | activity, negative = cell killing [1, 4]: 4.89% | activity, negative = cell killing [1, 6]: -9.81% | activity, negative = cell killing [1, 5]: -15.5% | Potency (astro): inactive

Cc1cc2c(s1)Nc1ccccc1N=C2N1CCN(C)CC1
Potency (Hek293T): inactive | Potency (JEG-3): inactive | Potency (OV90): inactive | Potency (PA-1): inactive | Potency (SKOV3): inactive | Potency (Tov-21-G): inactive | Potency (Tov112D): inactive | activity, negative = cell killing [1, 3]: -20.2% | activity, negative = cell killing [1, 4]: -20.6% | activity, negative = cell killing [1, 5]: -6.39% | Potency ([1]; tumour line A): 12.6 µM (active) | Potency (astro): inactive

OC(CN1CCN(c2cccc(Cl)c2)CC1)C(c1ccccc1)c1ccccc1 (configuration not stated)
Potency (Hek293T): inactive | Potency (JEG-3): inactive | Potency (OV90): inactive | Potency (PA-1): inactive | Potency (SKOV3): inactive | Potency (Tov-21-G): inactive | Potency (Tov112D): inactive

C=C(c1ccc(C(=O)O)cc1)c1cc2c(cc1C)C(C)(C)CCC2(C)C
Potency (Hek293T): inactive | Potency (JEG-3): inactive | Potency (OV90): inactive | Potency (PA-1): inactive | Potency (SKOV3): inactive | Potency (Tov-21-G): inactive | Potency (Tov112D): inactive

Cc1ccc(C)c(OCCCC(C)(C)C(=O)O)c1
Potency (Hek293T): inactive | Potency (JEG-3): inactive | Potency (OV90): inactive | Potency (PA-1): inactive | Potency (SKOV3): inactive | Potency (Tov-21-G): inactive | Potency (Tov112D): inactive | activity, negative = cell killing [1, 3]: -12.7% | activity, negative = cell killing [1, 4]: -0.928% | activity, negative = cell killing [1, 6]: -17.6% | activity, negative = cell killing [1, 5]: -8.64% | Potency (astro): inactive | max response [2]: -0.498% and -3.12%

COc1cc2c(N3CCN(C(=O)Nc4ccc(OC(C)C)cc4)CC3)ncnc2cc1OCCCN1CCCCC1
Potency (Hek293T): inactive | Potency (JEG-3): inactive | Potency (OV90): inactive | Potency (PA-1): inactive | Potency (SKOV3): inactive | Potency (Tov-21-G): inactive | Potency (Tov112D): inactive

c1cnc2cc3c(cc2n1)C1CNCC3C1
Potency (Hek293T): inactive | Potency (JEG-3): inactive | Potency (OV90): inactive | Potency (PA-1): inactive | Potency (SKOV3): inactive | Potency (Tov-21-G): inactive | Potency (Tov112D): inactive | activity, negative = cell killing ([1]; at 99.2 µM (top of the series), tumour line C): 7.09% | activity, negative = cell killing ([1]; at 108 µM (top of the series), tumour line A): -15.8% | activity, negative = cell killing ([1]; at 108 µM (top of the series), tumour line B): -8.07% | activity, negative = cell killing ([1]; at 108 µM (top of the series), tumour line D): -25.1% | Potency (astro): inactive

C=CCc1cc(OC)c(O)c(C(=O)NCCO)c1
Potency (Hek293T): inactive | Potency (JEG-3): inactive | Potency (OV90): inactive | Potency (PA-1): inactive | Potency (SKOV3): inactive | Potency (Tov-21-G): inactive | Potency (Tov112D): inactive | activity, negative = cell killing [1, 3]: -18.2% | activity, negative = cell killing [1, 4]: -1.66% | activity, negative = cell killing [1, 5]: 2.37% | Potency (astro): inactive

O=C(OC1C[C@H]2CC[C@@H](C1)[N+]21CCCC1)C(O)(c1ccccc1)c1ccccc1 (some centres not stated)
Potency (Hek293T): inactive | Potency (JEG-3): inactive | Potency (OV90): inactive | Potency (PA-1): inactive | Potency (SKOV3): inactive | Potency (Tov-21-G): inactive | Potency (Tov112D): inactive | activity, negative = cell killing [1, 3]: -3.76% | activity, negative = cell killing [1, 4]: -11.8% | activity, negative = cell killing [1, 5]: -2.11% | Potency (astro): inactive

CC(=O)O[C@H]1C(=O)[C@@]2(C)C([C@H](OC(=O)c3ccccc3)[C@]3(O)C[C@H](OC(=O)[C@H](O)[C@@H](NC(=O)c4ccccc4)c4ccccc4)C(C)=C1C3(C)C)[C@]1(OC(C)=O)CO[C@@H]1C[C@@H]2O (some centres not stated)
Potency (Hek293T): inactive | Potency (JEG-3): inactive | Potency (OV90): inactive

CN1C(C(=O)Nc2ccccn2)=C(O)c2sccc2S1(=O)=O
Potency (Hek293T): inactive | Potency (JEG-3): inactive | Potency (OV90): inactive | Potency (PA-1): inactive | Potency (SKOV3): inactive | Potency (Tov-21-G): inactive | Potency (Tov112D): inactive | activity, negative = cell killing ([1]; at 20 µM (top of the series), tumour line C): 2.25% | activity, negative = cell killing ([1]; at 21.2 µM (top of the series), tumour line B): -11.7% | activity, negative = cell killing ([1]; at 21.2 µM (top of the series), tumour line D): -11.3% | Potency (astro): inactive

O=C(O)c1cn(-c2ccc(F)cc2)c2cc(N3CCNCC3)c(F)cc2c1=O
Potency (Hek293T): inactive | Potency (JEG-3): inactive | Potency (OV90): inactive | Potency (PA-1): inactive | Potency (SKOV3): inactive | Potency (Tov-21-G): inactive | Potency (Tov112D): inactive | activity, negative = cell killing [1, 3]: -14.1% | activity, negative = cell killing [1, 4]: -2.04% | activity, negative = cell killing [1, 5]: 0.795% | Potency (astro): inactive

COc1ccc(C2(C#N)CCC(C(=O)O)CC2)cc1OC1CCCC1 (configuration not stated)
Potency (Hek293T): inactive | Potency (JEG-3): inactive | Potency (OV90): inactive | Potency (PA-1): inactive | Potency (SKOV3): inactive | Potency (Tov-21-G): inactive | Potency (Tov112D): inactive | activity, negative = cell killing [1, 3]: -12.3% | activity, negative = cell killing [1, 4]: -10.6% | activity, negative = cell killing [1, 5]: -18.3% | Potency (astro): inactive
